DAX1 inh-1 – DAX1 (NR0B1) inhibitors on StAR promoter, primary screen, cell-based, luminescence, SF-1 (NR5A1), full-length DAX-1. HEK293T StAR-luciferase reporter, SF-1/DAX-1 repression relief. inhibition, % at 6.8 µM. 370,000 tested, 1.1% active. AID 652010, 2013;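 active means inhibition above the mean over all tested compounds plus 3 SD, cut at about 3.6% in these data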;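 further: 0% = DAX-1 cells with DMSO and 100% = cells lacking DAX-1 with DMSO; higher inhibition means more luminescence from relief of DAX-1 repression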
hgDAF-12 ag – H. glycines DAF-12 receptor agonists, primary screen, cell-based, luminescence, HEK293, GAL4 fusion, UAS-luciferase; Nuclear hormone receptor DAF-12 (Heterodera glycines), GAL4 fusion; activation, % at 6.8 µM; 370,000 tested, 1.8% active; HEK293 GAL4-hgDAF12 UAS-luciferase reporter, agonist luminescence; normalized to butyrate control; AID 687014, 2013;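 active means activation above a cutoff set at the mean of all screened compounds plus 3 SD, cut at about 10% in these data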;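 further: 0% = DMSO wells and 100% = sodium butyrate wells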
hcDAF-12 act – H. contortus DAF-12 nuclear receptor activators, primary screen, cell-based, luminescence, HEK293, lit1-tk-luc reporter | HEK293 hcDAF-12 lit1-tk-luc reporter; 0% DMSO, 100% Δ7-dafachronic acid | activation, % at 6.8 µM | 370,000 tested, 1.4% active | AID 652067, 2013;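 active means activation above the mean of all tested compounds plus 3 SD, cut at about 5.5% in these data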;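 further: 100% = response to 3 µM Δ7-dafachronic acid high control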
SMARCA2 act – SMARCA2 (BRM) function activators, primary screen, cell-based, luminescence, high throughput; AID 652017, 2013; activation, % at 9.1 µM; MG213 cells, MMTV-luciferase reporter, dexamethasone, overnight; 370,000 tested, 1% active; in the data active means activation above about 7.8%;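 further: 0% = vehicle wells and 100% = reference activator wells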
DAX1 inh-2 – DAX1 (NR0B1) inhibitors, primary screen, cell-based, HEK293, Gal4-DAX1, luciferase luminescence; inhibition, % at 6.75 µM; HEK293 Gal4-DAX1 luciferase reporter; 340,000 tested, 0.99% active; Nuclear receptor subfamily 0 group B member 1 (Homo sapiens), P51843;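 active means inhibition above the mean over all tested compounds plus 3 SD, cut at about 4.2% in these data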;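 further: 0% = DAX1-transfected cells with DMSO and 100% = empty-vector control cells with DMSO; inhibition shows as a rise in luminescence from relieved DAX1 repression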
Target sequence (P51843 207-470 limits assumed): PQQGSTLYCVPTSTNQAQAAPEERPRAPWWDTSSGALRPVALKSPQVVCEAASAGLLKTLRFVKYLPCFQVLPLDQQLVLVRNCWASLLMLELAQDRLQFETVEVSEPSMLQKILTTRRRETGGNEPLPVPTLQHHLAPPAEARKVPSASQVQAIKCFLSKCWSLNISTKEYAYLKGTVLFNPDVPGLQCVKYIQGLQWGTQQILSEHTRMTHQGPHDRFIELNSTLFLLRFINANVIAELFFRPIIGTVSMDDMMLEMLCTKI
ssDAF12 agonist – S. stercoralis DAF-12 nuclear receptor activators, primary screen, cell-based, luminescence, HEK293, GRIP1 co-expression, lit1-tk-luc | Nuclear hormone receptor DAF-12 (Strongyloides stercoralis) | HEK293 ssDAF-12/GRIP1 lit1-tk-luc reporter; % of 3 µM dafachronic acid response | activation, % at 6.8 µM | 370,000 tested, 1% active;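 active means activation above the mean over all tested compounds plus 3 SD, cut at about 0.9% in these data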;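 further: 0% = DMSO-only wells and 100% = 3 µM delta7-dafachronic acid wells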
Starred values were filed as active, the others as inactive; . = no result given. Hits are enriched below; roughly 4.8% of the tested compounds scored in any of these assays.

SMILES | DAX1 inh-1 | hgDAF-12 ag | hcDAF-12 act | SMARCA2 act | DAX1 inh-2 | ssDAF12 agonist
COc1ccc(S[C@]2(C(=O)NCC(C)C)CC(=O)N[C@@H]2c2ccc(OC)cc2)cc1 | 0 | 0 | 0 | -2 | . | -1
COc1ccc(C(=O)Nc2nc3cc(OC)c(OC)cc3c(=O)[nH]2)cc1 | 0 | 1 | -1 | 1 | 1 | -1
O=C(Nc1ccc2c(c1)[nH]c(=O)c1ccccc12)C(F)(F)F | 0 | 0 | 0 | -4 | 2 | -1
CC(=O)[C@@]1(O)Cc2c(O)c3c(c(O)c2[C@H](O[C@H]2C[C@H](N)[C@H](O)[C@H](C)O2)C1)C(=O)c1ccccc1C3=O | -14 | -5 | 4 | -12 | . | 3.6*
O=C1[C@@H](C2CC2)[C@@H]2c3ccccc3C=NN2[C@@H]2c3ccccc3C=NN12 | -1 | -1 | 0 | -4 | . | -1
COc1cccc2cc(C(C)=O)oc12 | 0 | 2 | -1 | -3 | -1 | -2
CC(C)C(C)(C#N)NC(=O)CSc1nnc(-c2ccncc2)n1Cc1ccccc1 (stereo unspecified) | 0 | -1 | 0 | 4 | 0 | -1
O=C(NCC1CCCO1)c1cc2ccccc2nc1Cl (stereo unspecified) | 1 | 0 | 0 | -3 | 4.3* | 0
COC(=O)[C@H](C(C)C)N1Cc2nnn(Cc3ccc(C)cc3)c2-c2ccccc2S1(=O)=O | -1 | 3 | -3 | 1 | . | 0
COC(=O)C1CN(Cc2ccccc2)CCS(=O)(=O)N1Cc1cccc(Cl)c1 (stereo unspecified) | 0 | 1 | -2 | 0 | . | -1
O=C(NCc1ccccc1)OCCN1C(=O)CCC12CCC(c1ccc(Cl)cc1)CC2 (stereo unspecified) | -1 | 3 | -1 | -3 | . | -2
CC1=C2NC(N)=[N+](CC3CC3)C(Cc3ccccc3)[C@@H]2n2c(=O)n(-c3ccccc3)c(=O)n2C1 (stereo partly specified) | 0 | 5 | -1 | -3 | . | -1
Cc1cc(C(=O)Nc2ccc3[nH]ccc3c2)no1 | 1 | 11* | 3 | 7 | 2 | 0
O=c1cc(-c2cccs2)oc2ccc(Cl)cc12 | 1 | 10 | 5 | 5 | 5.3* | 0
CCOc1ccc(CNC2CCCc3ccccc32)cc1 (stereo unspecified) | 0 | 0 | -3 | -2 | 9.1* | -1
COC(=O)CC1C(=O)NCCN1C(=S)Nc1ccc(F)cc1 (stereo unspecified) | 0 | 2 | 1 | -4 | 5.2* | -1
CCCCNC(=O)N(C)c1nc2ccccc2s1 | 4 | 9 | 5.8* | 6 | 0 | -1
Cc1ccc(/C=N/N2CCOCC2)s1 | 2 | 0 | 2 | 1 | 5.6* | -1
O=c1c2ccccc2c(/C=N/NS(=O)(=O)c2ccccc2)c(O)n1-c1ccccn1 | -1 | 0 | 0 | -5 | -1 | 1.0*
O=C(Nc1ccc2c(c1)OCO2)Nc1ccccn1 | 2 | 12* | 2 | 6 | 1 | 0
COc1ccc(C(=O)C(=O)N2CCN(S(=O)(=O)c3cccc4c(N(C)C)cccc34)CC2)cc1OC | -1 | -1 | -2 | -3 | . | -1
COc1ccccc1N1CCN(/N=C/C(Cl)=C/c2ccccc2)CC1 | 1 | 8 | 2 | 6 | 5.0* | 0
O=C1C(NC(=O)N2c3ccccc3C=Cc3ccccc32)CCCCN1Cc1ccc(Cl)cc1 (stereo unspecified) | -1 | -3 | -1 | -3 | . | -2
COc1cc(/C=C2/CC(C)OC2=O)c([N+](=O)[O-])cc1OC (stereo unspecified) | 0 | 1 | -2 | -2 | 4.7* | -1
COc1cccc(CNC(=O)CN2CCCc3ccccc32)c1 | 0 | 1 | 2 | -6 | . | 0
SMILES | DAX1 inh-1 | hgDAF-12 ag | hcDAF-12 act | SMARCA2 act | DAX1 inh-2 | ssDAF12 agonist
COc1ccc2cc(C(=O)N3CCN(c4cccc(C)c4C)CC3)[nH]c2c1 | 1 | 1 | 4 | -3 | 0 | 1
COc1ccccc1CN(C)C(=O)C1CCCN(c2nc3ccccc3o2)C1 (stereo unspecified) | 0 | -1 | -2 | 1 | . | -2
NNC(=O)CNC(=O)c1ccccc1F | -1 | -1 | -2 | 0 | 1 | -1
S=C(Nc1ccccc1)Nc1ccc(Br)cc1 | -1 | 1 | -1 | -3 | 5.7* | -1
O=C1COc2ccccc2C(c2nnnn2-c2ccc3ccccc3c2)N1C1CC1 (stereo unspecified) | -1 | 1 | -2 | -1 | . | 0
COc1ccc(-c2c(NC(=O)c3ccco3)n(-c3ccccc3)nc(C)c2=O)cc1 | 1 | -1 | 1 | -2 | 4.8* | -1
CSc1nnc(SCC(=O)NC(=O)c2ccccc2)s1 | 4.1* | 2 | 1 | -2 | 2 | -1
CCSc1nnc(NC(=O)c2ccc3ccccc3n2)s1 | 1 | 4 | 6.3* | 5 | 1 | 1.0*
CCN(CC)S(=O)(=O)c1ccc(-c2csc(C)n2)cc1 | 1 | -1 | -1 | 2 | 6.5* | -1
O=C(COc1ccccc1Cl)NC(=S)N1CCc2ccccc21 | 1 | 2 | 5.9* | 5 | 0 | -1
CCOC(=O)c1sc(=NC(=O)c2ccc(OC(C)C)cc2)n(C)c1C | 2 | 1 | 1 | 0 | 0 | -2
COCCOC(=O)C1=C(N)OC2=C(C(=O)CC(C)(C)C2)C1c1ccncc1 (stereo unspecified) | 0 | -1 | -1 | -2 | 5.3* | -2
COc1ccc(CNC(=O)[C@@H](NC(=O)C2CCN(C(=O)[C@@H](N)CCSC)CC2)C(C)C)cc1 | 0 | -3 | -1 | 1 | 5.9* | -1
CCc1nc2ccccc2c(=O)n1NC(=O)c1c(O)c2ccccc2[nH]c1=O | 0 | -2 | 0 | -1 | 4.9* | -1
O=C(c1cc(-c2ccc(F)cc2)on1)N1CCCC1 | 3 | 13* | 4 | 7 | 1 | -1
Cc1ccc(CNC(=O)c2ccc[nH]2)cc1 | 1 | 2 | -2 | -2 | 5.6* | -1
O=C(Nc1ccc2c(c1)OCCO2)C1CCC1 | 0 | 3 | 0 | -1 | 1 | -1
Cc1ccc(-c2nnn3c2nc(NCCc2ccc(S(N)(=O)=O)cc2)c2ccccc23)cc1 | 0 | 4 | 5.7* | -2 | 0 | 0
CCCc1cc(=O)oc2cc(OCC(=O)Nc3ccccn3)ccc12 | 4.0* | 9 | 1 | 4 | 1 | 0

Compound activity: PubChem, The Scripps Research Institute Molecular Screening Center
